# LANA-H2A inh = blockers of LANA interaction with H2A/H2B – biochemical, FP readout, HTS, primary screen; Protein LANA1 (Human herpesvirus 8 type P (isolate GK18)), Q9QR71; cell-free LANA-H2A/H2B peptide, fluorescence polarization; inhibition, % (no concentration beside the values); 320,000 compounds, 0.6% hits; AID 2629, 2010; in the data active = inhibition mostly above about 10%, no sharp cut-off; inactive = mostly below about 6.7%
# m5-HT2A agonist = mouse Htr2a agonists via beta-arrestin recruitment, primary screen, cell-based, luminescence; 5-hydroxytryptamine receptor 2A (Mus musculus), P35363; CHO-K1 mHTR2A beta-arrestin complementation; percent of 30 µM serotonin response; activation, % at 7.6 µM; 360,000 compounds, 0.66% hits;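 active = activation above a run cutoff, the mean activation of all tested compounds plus 3 SD, cut at about 14% in these data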;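 also: 0% = plate median of compound wells and 100% = 30 µM serotonin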
# Target sequence (P35363 whole entry, looked up): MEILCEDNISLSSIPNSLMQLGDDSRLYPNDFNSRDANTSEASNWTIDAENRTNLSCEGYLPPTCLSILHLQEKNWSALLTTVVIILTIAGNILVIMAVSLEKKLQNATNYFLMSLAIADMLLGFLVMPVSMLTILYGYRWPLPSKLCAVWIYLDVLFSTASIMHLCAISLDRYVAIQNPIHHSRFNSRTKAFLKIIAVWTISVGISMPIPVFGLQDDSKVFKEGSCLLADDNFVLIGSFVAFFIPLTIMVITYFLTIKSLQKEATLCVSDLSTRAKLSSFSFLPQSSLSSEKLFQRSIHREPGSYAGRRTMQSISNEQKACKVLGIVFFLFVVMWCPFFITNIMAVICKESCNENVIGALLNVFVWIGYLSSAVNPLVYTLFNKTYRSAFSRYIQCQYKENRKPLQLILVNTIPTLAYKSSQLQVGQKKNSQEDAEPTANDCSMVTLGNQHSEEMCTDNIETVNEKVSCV
# HDAC3 inhib = HDAC3 deacetylase inhibitors, primary screen, biochemical, fluorescence, cell-free homogeneous; AID 2718, 2010; inhibition, % at 8.3 µM; 320,000 compounds, 0.15% hits; recombinant HDAC3, fluorogenic peptide/trypsin coupled; Histone deacetylase 3 (Homo sapiens), O15379; in the data active = inhibition above about 26%, passing the limit was not always enough
# CTSL1 counter = Fasciola hepatica cathepsin L1 inhibitors, primary screen, counter-screen for PFM18AAP inhibitor project, biochemical, QFRET, fluorogenic peptide substrate; recombinant F. hepatica cathepsin L1, Z-Leu-Arg-MCA fluorescence; inhibition, % at 5.96 µM; 300,000 compounds, 0.49% hits; AID 1906, 2009;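 active = inhibition above the mean of all tested compounds plus 3 SD, set per screening campaign, cut at about 17% in these data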;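 also: 0% = plate median of test compound wells and 100% = 1 µM Z-Phe-Ala-diazomethylketone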
# The depositor's hits bear a star; ? = inconclusive; / = not tested or not shown; + = active, no number. Hits are enriched below; roughly 1.7% of the tested compounds scored in any of these assays.
SMILES,LANA-H2A inh,m5-HT2A agonist,HDAC3 inhib,CTSL1 counter
C[C@@H](NC(=O)c1nc[nH]c1C(=O)N[C@@H](Cc1ccccc1)C(=O)OCc1ccccc1)c1ccccc1,3,0,-4,6
Cc1ccc(C)c(NC(=O)CN(C)C(=O)C2CCN(C(=O)Nc3ccccc3)CC2)c1,-2,7,-4,17*
C=CC[C@@H](CC(=O)N[C@@H](CO)Cc1ccccc1)C(=O)N[C@H](COC(=O)[C@@H](CC=C)CC(=O)OC(C)(C)C)Cc1c[nH]c2ccccc12,-405,0,37*,/
COc1ccc2oc(=O)c(C(=O)NCCc3ccc(OC)c(OC)c3)cc2c1,12*,0,-2,-1
CC(C)(C)C(=O)Oc1cc(N)n(S(=O)(=O)c2ccc(F)cc2)n1,1,4,?,1
O=C(NCc1ccccc1)c1cccc(S(=O)(=O)N2CCOCC2)c1,-5,-5,-2,7
OCC1OC(Oc2c[nH]c3ccccc23)C(O)C(O)C1O (configuration not stated),-6,2,-11,-1
O=S(=O)(C=C(c1ccccc1)c1ccccc1)c1ccccc1,15*,-3,1,-1
Cc1cc(NS(=O)(=O)c2ccc(NC(=O)COc3ccc(Cl)c(C)c3)cc2)no1,/,5,/,/
CCN1C[C@@H]2[C@@H]3C(=O)N(C)C(=O)[C@@H]3[C@](Cc3ccccc3)(C(=O)OC)N2C1=NC1CCCCC1,/,0,/,/
Cc1cc(C)c(NC(=O)c2ccccc2CCc2ccccc2)c(C)c1,4,-1,4,17*
O=C(Nc1ccc(Cl)c(S(=O)(=O)N2CCOCC2)c1)c1ccc2c(c1)OCCO2,4,-4,18,-6
CCc1c(-c2cccc(Br)c2)ncn1Cc1cccc(-c2ccccc2)c1,/,-4,/,/
COc1ccccc1NC(=O)c1c([N+](=O)[O-])cnn1C,15*,-1,7,-1
O=C(Cn1cnc2c(OCc3ccccc3)ncnc21)NCCCc1ccccc1,2,3,3,/
COC(=O)C1CCN(C(=O)c2ccc(SC)cc2OC)CC1,12*,10,4,3
CC(C)c1nc(C(=O)N2CCc3c([nH]c4ccccc34)C2c2ccccn2)cs1 (configuration not stated),14*,-4,19,-5
O=C1CC2(CCN(C(=O)c3cccc(Br)c3)CC2)Oc2ccccc21,19*,-10,-6,2
O=C(CN(C(=O)c1csnn1)c1cccc2ccccc12)NCc1ccc(F)cc1,20*,-6,4,-2
CCc1c(-c2ccccc2)[n+](=O)c2c(n1[O-])CCC2,-1,0,4,12
CSc1nc(-c2ccco2)nn1C(=O)c1ccco1,-5,-6,72*,-3
COc1cc(OC)c(/C=N/NC(N)=S)cc1Br,3,10,-6,74*
Cc1cc(N2CCCCCC2)nc2ccccc12,2,-3,-3,20*
COc1cccc(C2CC(c3ccc(Cl)cc3)n3nc(N)nc3N2)c1 (configuration not stated),+,-1,2,0
Nc1nc2c(ncn2[C@@H]2O[C@H](CNS(=O)(=O)c3cccnc3)[C@@H](O)[C@H]2O)c(=O)[nH]1,/,3,/,/
SMILES,LANA-H2A inh,m5-HT2A agonist,HDAC3 inhib,CTSL1 counter
Cc1ccc(S(=O)(=O)n2nc(OC(=O)c3ccco3)cc2N)cc1,2,5,58*,-31
CCC1CCC(C(=O)NC(CCSC)C(=O)NCCN(CC(C)C)CC(C)C)CC1 (configuration not stated),7,6,9,31*
N#CC(C#N)=NNc1ccc([N+](=O)[O-])cc1,2,-2,13,24*
CCCn1c(Cc2ccccc2)n[nH]c1=S,1,0,3,-2
CCc1ccc(CNc2ccc(O)cc2)cc1,-1,-2,4,105*
COCCNC(=O)NC(=O)CN1CCCc2ccccc21,16*,-2,3,-1
COC(=O)[C@]1(CC(C)C)N[C@H](c2ccc(-c3ccc(F)cc3)cc2)[C@@H]2C(=O)N(C)C(=O)[C@@H]21,-1,-3,?,2
CCOC(=O)N1CCc2c(sc(NC(=O)CCS(=O)(=O)c3ccccc3)c2C(N)=O)C1,-9,-2,-2,-19
COc1ccc(N2CC(C(=O)N[C@H](C(=O)NC(C)c3ccccc3)C(C)C)CC2=O)cc1 (some centres not stated),1,2,6,2
O=C(c1cccc([N+](=O)[O-])c1)c1ccc2c(c1)OCCOCCOCCOCCO2,13*,6,6,0
COc1cc(CC(=O)N(CC(C)C)C2CCS(=O)(=O)C2)cc(OC)c1OC (configuration not stated),1,2,2,/
C[C@H](NC(=O)c1nc[nH]c1C(=O)NCc1ccc(CNC(=O)OC(C)(C)C)cc1)C(=O)OC(C)(C)C,-4,1,?,1
Cc1nnc(SCC2=C(C(=O)O)N3C(=O)C(NC(=O)c4cccc(F)c4F)C3SC2)s1 (configuration not stated),-6,3,3,29*
COc1ccc(CN(C)CCCn2cnc3c(OCc4ccccc4)ncnc32)cc1OC,/,3,/,/
COc1ccc(Cl)cc1NC(=O)C/C(C)=N/NC(=O)C(=O)NCc1ccccc1,15*,3,3,1
CCN(CC)c1ccc2c(-c3ccc(S(=O)(=O)O)cc3S(=O)(=O)[O-])c3ccc(=[N+](CC)CC)cc-3oc2c1,150*,-2,4,6
O=C(CN(c1cccc(Br)c1)S(=O)(=O)c1ccccc1)N/N=C/c1cc([N+](=O)[O-])ccc1O,3,-17,8,-4
CCOC(=O)c1c(C)[nH]c(C(=O)OCC(=O)N2CCN(S(=O)(=O)c3ccc(C)cc3C)CC2)c1C,122*,-3,6,/
Cc1ccc(S(=O)(=O)N2CCOC2CNC(=O)C(=O)NCCN(C)C)cc1 (configuration not stated),-2,1,3,-1
C[C@@H](NC(=O)C1(c2ccccc2)CCN(C(=O)OC(C)(C)C)CC1)C(=O)N[C@@H](C(=O)O)c1ccccc1,2,-3,2,5
Cc1ccsc1C(=O)N1CCN(S(=O)(=O)c2cccs2)CC1,149*,6,-4,-5
Cc1ccc(C)c2[nH]c(=O)c(CCNC(=O)CCc3ccccc3)cc12,-2,-2,-2,0
Cc1ccc2occ(/C=N/NC(=O)c3ccccc3Br)c(=O)c2c1,2,-1,-1,0
CCOc1cc(N2CCOCC2)c(OCC)cc1NC(=O)COC(=O)c1ccc(Cl)cc1N,-3,0,1,/
CCOC(=O)Nc1ccc2c(c1)N(C(=O)CCN(CC)CC)c1ccccc1S2=O (configuration not stated),3,-1,-6,17*
CC(C)CNC(=O)c1ccc(-c2ccc(F)c(F)c2)c2ccoc12,/,0,/,/
COC(=O)C1C(=O)CC(C)(O)C(C(=O)OC)C1/C=C/c1ccccc1 (configuration not stated),7,-1,-1,-2
O=C(O)c1ccccc1-c1ccccc1C(=O)Nc1ccc2c(c1)C(O)c1ccccc1-2 (configuration not stated),/,-4,/,/
CCOc1cc(N2CCOCC2)c(OCC)cc1NC(=O)CN1C(=O)NC(C)(C2CC2)C1=O (configuration not stated),-2,-2,1,37*
Cc1ccc(CN(C(=O)c2ccco2)C(C(=O)NC2CCCC2)c2cccnc2)cc1 (configuration not stated),+,1,3,-2
